What all share (experiment): DAPPL (digital affinity profiling via proximity ligation, sequencing); 10 mM Tris-HCl pH 7.5, 50 mM NaCl, 1 mM DTT, 4% glycerol, room temperature, 30 min; GST-TFs on glutathione beads, 16-mer random dsDNA library, 0.1% formaldehyde crosslink after washing; high values mean tight binding
Common to all, as to details: protein: recombinant; tags: N-terminal GST; dsDNA, one strand shown

The target of experiment [1] is T1, FLI1 (Homo sapiens, UniProt Q01543 1-452).
T1 sequence: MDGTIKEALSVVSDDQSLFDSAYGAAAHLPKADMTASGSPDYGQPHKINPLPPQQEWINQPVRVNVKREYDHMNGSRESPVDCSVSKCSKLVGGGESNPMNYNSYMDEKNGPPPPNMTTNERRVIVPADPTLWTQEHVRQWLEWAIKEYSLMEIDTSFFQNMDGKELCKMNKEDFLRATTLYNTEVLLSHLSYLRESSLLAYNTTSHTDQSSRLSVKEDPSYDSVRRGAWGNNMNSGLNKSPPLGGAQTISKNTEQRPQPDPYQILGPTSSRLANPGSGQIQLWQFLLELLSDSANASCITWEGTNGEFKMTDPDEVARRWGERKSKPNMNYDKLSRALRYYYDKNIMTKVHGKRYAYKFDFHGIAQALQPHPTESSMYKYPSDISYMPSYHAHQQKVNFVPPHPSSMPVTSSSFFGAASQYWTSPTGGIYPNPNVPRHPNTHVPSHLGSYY
Put shortly:
(§1)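 Binding signal is defined as a hexamer's read frequency for one factor over its frequency for the tag-only sample. To obtain reads, GST-fused human transcription factors were expressed in yeast, captured on glutathione beads, barcoded with DNA and pooled with that sample. Pools met 200 nmole of a 16-mer random double-stranded DNA library in Tris/NaCl/DTT/glycerol buffer for 30 min at room temperature before washing, 0.1% formaldehyde crosslinking, proximity ligation (BsaI/T4 ligase, 1 h, 37 °C), PCR and Illumina NextSeq500 sequencing.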

Experiment [2] has as its target T2, ELK1 (Homo sapiens, UniProt P19419 1-428).
T2 sequence: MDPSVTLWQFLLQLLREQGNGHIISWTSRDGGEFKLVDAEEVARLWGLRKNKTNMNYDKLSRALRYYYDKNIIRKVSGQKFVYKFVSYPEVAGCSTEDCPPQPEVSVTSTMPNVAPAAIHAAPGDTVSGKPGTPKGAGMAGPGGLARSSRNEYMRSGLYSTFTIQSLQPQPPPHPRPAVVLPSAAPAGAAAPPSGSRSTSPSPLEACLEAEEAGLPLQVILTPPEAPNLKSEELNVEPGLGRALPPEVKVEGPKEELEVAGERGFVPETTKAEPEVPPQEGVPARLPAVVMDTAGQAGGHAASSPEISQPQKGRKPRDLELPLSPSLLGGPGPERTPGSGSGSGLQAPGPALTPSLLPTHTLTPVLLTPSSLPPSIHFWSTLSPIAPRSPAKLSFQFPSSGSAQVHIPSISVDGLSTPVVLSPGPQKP
The method, boiled down:
as §1

Experiment [3] addresses T3, GABPA (Homo sapiens, UniProt Q06546 1-454).
T3 sequence: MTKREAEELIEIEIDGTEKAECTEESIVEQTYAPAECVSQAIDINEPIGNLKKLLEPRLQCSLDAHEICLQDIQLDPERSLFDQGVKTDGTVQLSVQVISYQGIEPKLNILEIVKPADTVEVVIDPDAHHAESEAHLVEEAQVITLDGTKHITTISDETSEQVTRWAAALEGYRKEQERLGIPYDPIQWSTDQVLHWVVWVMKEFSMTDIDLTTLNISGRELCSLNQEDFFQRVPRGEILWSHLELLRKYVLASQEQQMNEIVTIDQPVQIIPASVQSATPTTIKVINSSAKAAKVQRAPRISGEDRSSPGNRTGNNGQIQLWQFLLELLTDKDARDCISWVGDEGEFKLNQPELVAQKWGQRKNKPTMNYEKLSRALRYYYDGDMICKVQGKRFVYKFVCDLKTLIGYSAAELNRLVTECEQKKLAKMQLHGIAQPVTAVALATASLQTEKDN
Put shortly: as §1

In experiment [4] the target is T4, ERG (Homo sapiens, UniProt P11308 1-479).
T4 sequence: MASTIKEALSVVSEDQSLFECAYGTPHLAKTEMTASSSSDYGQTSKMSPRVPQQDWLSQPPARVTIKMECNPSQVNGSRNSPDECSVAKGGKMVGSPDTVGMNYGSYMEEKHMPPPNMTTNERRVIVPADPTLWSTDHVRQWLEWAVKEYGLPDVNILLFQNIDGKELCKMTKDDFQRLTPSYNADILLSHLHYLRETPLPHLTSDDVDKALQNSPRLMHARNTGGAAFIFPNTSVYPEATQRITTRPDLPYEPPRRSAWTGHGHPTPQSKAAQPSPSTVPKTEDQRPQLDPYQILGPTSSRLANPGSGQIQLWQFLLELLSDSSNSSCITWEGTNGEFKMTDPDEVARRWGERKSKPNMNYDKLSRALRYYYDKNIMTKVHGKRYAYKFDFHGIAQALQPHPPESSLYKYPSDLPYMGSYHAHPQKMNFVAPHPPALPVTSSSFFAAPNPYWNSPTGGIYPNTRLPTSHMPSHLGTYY
The method, boiled down: as §1

Experiment [5] has as its target ELF1 (Homo sapiens, UniProt P32519 1-619). Put shortly: as §1
For experiment [6], the target named is T5, EHF (Homo sapiens, UniProt Q9NZC4 1-300).
T5 sequence: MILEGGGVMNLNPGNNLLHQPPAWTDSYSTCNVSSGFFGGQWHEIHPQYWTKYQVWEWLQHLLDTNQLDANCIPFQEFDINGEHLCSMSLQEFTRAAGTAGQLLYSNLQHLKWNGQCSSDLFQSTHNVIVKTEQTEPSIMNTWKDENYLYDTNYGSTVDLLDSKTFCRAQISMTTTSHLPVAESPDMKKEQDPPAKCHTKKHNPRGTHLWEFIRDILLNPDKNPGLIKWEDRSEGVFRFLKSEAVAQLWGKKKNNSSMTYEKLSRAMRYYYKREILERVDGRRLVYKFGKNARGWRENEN
Put shortly: as §1

Experiment [7] has as its target SPI1 (Homo sapiens, UniProt P17947 1-270). Put shortly:
as §1

Experiment [8] addresses SPIB (Homo sapiens, UniProt Q01892 1-262). Put shortly: as §1
Experiment [9] addresses T6, ELK3 (Homo sapiens, UniProt P41970 1-407).
T6 sequence: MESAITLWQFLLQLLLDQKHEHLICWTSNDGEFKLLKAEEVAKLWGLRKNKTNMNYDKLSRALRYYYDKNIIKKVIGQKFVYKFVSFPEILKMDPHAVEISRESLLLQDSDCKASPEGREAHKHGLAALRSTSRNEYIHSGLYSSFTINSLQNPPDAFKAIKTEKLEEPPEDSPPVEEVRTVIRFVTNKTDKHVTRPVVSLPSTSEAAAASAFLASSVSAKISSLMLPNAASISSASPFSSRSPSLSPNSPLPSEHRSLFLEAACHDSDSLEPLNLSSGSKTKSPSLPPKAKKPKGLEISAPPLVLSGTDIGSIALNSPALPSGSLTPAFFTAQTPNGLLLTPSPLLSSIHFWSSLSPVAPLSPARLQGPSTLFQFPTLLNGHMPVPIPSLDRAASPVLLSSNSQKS
Put shortly: as §1

Experiment [10] concerns the target T7, FEV (Homo sapiens, UniProt Q99581 1-238).
T7 sequence: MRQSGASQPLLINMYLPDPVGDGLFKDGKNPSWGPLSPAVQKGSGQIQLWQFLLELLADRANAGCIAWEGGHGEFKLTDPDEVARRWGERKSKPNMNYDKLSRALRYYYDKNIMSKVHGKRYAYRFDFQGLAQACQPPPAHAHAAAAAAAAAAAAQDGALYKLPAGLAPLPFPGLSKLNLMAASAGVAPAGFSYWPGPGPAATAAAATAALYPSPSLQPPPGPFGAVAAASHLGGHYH
The method, boiled down:
as §1

For experiment [11], the target named is ETV5 (Homo sapiens, UniProt P41161 1-510). Put shortly:
as §1

Experiment [12] has as its target T8, SPIC (Homo sapiens, UniProt Q8N5J4 1-248).
T8 sequence: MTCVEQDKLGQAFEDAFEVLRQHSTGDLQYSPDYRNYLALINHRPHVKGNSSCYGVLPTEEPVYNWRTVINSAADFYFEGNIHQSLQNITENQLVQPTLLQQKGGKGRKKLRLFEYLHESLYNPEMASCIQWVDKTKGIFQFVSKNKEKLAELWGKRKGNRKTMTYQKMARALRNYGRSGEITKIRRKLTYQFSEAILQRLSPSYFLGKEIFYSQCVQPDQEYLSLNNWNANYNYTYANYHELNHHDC
Put shortly:
as §1

Experiment [13] has as its target ELF4 (Homo sapiens, UniProt Q99607 1-663). Put shortly:
as §1

Experiment [14] deals with T9, ELK4 (Homo sapiens, UniProt P28324-2 1-405).
T9 sequence: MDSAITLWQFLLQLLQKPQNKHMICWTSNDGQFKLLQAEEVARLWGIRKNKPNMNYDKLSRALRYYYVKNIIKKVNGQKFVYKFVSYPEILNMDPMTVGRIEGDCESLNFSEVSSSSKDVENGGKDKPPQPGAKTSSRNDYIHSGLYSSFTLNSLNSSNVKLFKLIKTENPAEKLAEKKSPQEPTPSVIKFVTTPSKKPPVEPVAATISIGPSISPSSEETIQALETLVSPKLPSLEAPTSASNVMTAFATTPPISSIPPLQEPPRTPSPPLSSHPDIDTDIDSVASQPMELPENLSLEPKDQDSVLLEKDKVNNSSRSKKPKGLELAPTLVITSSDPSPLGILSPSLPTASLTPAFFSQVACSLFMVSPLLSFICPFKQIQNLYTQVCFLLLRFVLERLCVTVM
Put shortly: as §1

For experiment [15], the target named is T10, ETV2 (Homo sapiens, UniProt O00321 1-342).
T10 sequence: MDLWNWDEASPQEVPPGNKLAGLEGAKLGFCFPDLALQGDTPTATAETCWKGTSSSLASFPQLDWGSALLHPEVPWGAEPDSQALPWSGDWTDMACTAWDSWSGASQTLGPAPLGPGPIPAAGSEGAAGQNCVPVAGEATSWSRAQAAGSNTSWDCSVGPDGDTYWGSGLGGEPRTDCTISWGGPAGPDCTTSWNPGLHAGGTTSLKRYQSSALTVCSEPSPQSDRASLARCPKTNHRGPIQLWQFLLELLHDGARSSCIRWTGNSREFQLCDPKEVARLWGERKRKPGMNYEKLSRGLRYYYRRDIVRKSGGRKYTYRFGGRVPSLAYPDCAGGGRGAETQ
Put shortly:
as §1

Experiment [16] has as its target T11, ELF3 (Homo sapiens, UniProt P78545 1-371).
T11 sequence: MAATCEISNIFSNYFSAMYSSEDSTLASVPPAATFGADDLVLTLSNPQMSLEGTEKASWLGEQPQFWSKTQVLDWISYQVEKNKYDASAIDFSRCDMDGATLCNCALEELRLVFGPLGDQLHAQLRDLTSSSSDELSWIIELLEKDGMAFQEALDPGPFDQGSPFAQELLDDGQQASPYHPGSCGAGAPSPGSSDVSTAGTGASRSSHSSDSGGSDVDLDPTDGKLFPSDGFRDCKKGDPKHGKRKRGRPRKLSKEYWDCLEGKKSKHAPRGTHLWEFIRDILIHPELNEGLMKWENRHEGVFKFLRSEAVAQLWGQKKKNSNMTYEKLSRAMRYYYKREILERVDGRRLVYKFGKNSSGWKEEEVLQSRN
Put shortly:
as §1

The target of experiment [17] is ETV1 (Homo sapiens, UniProt P50549 1-477). The method, boiled down:
as §1

The text below walks through data of PMC7862700, “An all-to-all approach to the identification of sequence-specific readers for epigenetic DNA modifications on cytosine”.

ELF1, sequence (P32519 whole entry): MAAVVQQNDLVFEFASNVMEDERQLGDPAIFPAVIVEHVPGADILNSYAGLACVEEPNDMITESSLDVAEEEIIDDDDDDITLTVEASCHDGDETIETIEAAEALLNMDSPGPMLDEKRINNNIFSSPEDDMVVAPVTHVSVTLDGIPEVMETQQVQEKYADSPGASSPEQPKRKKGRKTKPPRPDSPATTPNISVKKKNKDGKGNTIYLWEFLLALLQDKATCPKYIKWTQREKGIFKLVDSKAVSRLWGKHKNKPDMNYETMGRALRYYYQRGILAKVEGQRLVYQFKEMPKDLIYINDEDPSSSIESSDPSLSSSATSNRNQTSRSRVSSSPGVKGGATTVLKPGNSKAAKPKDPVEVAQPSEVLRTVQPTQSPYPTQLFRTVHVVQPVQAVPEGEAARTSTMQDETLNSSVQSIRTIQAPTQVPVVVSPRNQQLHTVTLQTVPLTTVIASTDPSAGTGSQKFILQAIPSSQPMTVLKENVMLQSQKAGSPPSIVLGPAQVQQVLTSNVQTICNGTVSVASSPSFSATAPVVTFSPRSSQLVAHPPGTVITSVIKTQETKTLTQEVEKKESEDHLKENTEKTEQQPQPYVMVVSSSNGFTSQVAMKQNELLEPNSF
ELF4, sequence (Q99607 whole entry): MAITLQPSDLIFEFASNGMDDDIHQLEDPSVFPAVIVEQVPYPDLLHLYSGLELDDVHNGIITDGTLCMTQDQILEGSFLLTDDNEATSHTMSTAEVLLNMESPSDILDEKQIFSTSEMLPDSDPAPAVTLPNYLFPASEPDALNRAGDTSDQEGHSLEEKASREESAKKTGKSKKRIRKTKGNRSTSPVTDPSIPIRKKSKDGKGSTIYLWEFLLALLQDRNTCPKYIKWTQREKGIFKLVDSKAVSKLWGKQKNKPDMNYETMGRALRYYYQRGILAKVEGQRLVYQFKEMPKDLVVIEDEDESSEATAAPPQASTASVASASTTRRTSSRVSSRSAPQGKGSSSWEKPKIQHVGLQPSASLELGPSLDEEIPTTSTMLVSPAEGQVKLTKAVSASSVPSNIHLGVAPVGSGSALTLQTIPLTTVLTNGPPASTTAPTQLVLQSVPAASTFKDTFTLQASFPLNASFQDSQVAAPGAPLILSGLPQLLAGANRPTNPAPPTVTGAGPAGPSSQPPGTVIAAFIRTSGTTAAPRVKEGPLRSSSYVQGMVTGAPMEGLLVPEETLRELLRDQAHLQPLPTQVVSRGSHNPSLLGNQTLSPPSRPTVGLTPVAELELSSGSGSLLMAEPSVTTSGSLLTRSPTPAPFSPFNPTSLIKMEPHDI
SPIB, sequence (Q01892 whole entry): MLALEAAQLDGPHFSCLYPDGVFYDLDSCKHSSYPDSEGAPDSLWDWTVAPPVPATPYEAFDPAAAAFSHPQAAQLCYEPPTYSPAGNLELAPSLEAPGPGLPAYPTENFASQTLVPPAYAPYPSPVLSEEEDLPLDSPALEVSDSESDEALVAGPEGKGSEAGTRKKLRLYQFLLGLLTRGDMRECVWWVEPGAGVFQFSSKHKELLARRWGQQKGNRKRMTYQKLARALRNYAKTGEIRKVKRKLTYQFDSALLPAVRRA
ETV5, sequence (P41161 whole entry): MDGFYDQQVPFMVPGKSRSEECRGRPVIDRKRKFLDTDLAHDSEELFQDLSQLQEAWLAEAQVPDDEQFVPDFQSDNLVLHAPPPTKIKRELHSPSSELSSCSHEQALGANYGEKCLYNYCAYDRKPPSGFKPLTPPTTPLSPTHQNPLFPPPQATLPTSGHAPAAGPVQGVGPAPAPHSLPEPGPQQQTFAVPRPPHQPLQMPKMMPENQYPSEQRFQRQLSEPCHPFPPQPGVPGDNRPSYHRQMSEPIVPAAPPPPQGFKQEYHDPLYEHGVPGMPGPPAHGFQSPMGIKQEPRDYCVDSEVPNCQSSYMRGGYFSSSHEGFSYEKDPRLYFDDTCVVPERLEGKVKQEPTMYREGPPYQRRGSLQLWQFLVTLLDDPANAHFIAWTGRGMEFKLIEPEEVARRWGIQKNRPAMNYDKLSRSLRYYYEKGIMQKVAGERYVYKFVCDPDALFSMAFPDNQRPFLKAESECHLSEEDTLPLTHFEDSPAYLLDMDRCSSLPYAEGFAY
ETV1, sequence (P50549 whole entry): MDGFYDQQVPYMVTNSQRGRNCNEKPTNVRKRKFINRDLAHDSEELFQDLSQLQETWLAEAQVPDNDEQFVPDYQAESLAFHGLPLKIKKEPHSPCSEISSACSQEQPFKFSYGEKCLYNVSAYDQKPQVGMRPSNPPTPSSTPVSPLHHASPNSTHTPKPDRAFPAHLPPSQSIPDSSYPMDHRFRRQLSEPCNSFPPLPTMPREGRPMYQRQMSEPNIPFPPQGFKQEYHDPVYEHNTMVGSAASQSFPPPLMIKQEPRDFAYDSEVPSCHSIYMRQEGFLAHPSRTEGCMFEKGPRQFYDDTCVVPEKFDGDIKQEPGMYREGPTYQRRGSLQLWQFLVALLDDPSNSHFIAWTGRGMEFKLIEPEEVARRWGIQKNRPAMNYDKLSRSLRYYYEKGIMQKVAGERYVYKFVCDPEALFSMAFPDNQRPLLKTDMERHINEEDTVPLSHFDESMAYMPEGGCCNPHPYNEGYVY

On to CACCCT, for which the binding signal is 1.21 fold enrichment (6-mer frequency, TF over GST control) in experiment [1]; 1.26 fold enrichment (6-mer frequency, TF over GST control) in experiment [2]; 1.18 fold enrichment (6-mer frequency, TF over GST control) in experiment [3]; 1.16 fold enrichment (6-mer frequency, TF over GST control) in [4]; 1.16 fold enrichment (6-mer frequency, TF over GST control) in experiment [5]; 1.02 fold enrichment (6-mer frequency, TF over GST control) in [6]. Further, the binding signal is 1.07 fold enrichment (6-mer frequency, TF over GST control) in [7]; 1.16 fold enrichment (6-mer frequency, TF over GST control) in experiment [8]; 1.14 fold enrichment (6-mer frequency, TF over GST control) in experiment [9]; 1.15 fold enrichment (6-mer frequency, TF over GST control) in experiment [10]; 1.19 fold enrichment (6-mer frequency, TF over GST control) in experiment [11]; 1.13 fold enrichment (6-mer frequency, TF over GST control) in experiment [12]. Moreover, the binding signal in experiment [13] was 1.24 fold enrichment (6-mer frequency, TF over GST control); in experiment [14], 1.07 fold enrichment (6-mer frequency, TF over GST control); in experiment [15], 1.26 fold enrichment (6-mer frequency, TF over GST control); in [16], 1.08 fold enrichment (6-mer frequency, TF over GST control); in experiment [17], 1.24 fold enrichment (6-mer frequency, TF over GST control).
Take GCTGTT: the binding signal in [1] was 1.04 fold enrichment (6-mer frequency, TF over GST control); in experiment [2], 1.07 fold enrichment (6-mer frequency, TF over GST control); in experiment [3], 1.12 fold enrichment (6-mer frequency, TF over GST control); in [4], 1.11 fold enrichment (6-mer frequency, TF over GST control); in [5], 1.1 fold enrichment (6-mer frequency, TF over GST control); in [6], 1.07 fold enrichment (6-mer frequency, TF over GST control). For the same sequence, the binding signal in experiment [7] is 1.06 fold enrichment (6-mer frequency, TF over GST control); in [8], 1.03 fold enrichment (6-mer frequency, TF over GST control); in [9], 1.04 fold enrichment (6-mer frequency, TF over GST control); in [10], 1.16 fold enrichment (6-mer frequency, TF over GST control); in [11], 1.07 fold enrichment (6-mer frequency, TF over GST control); in experiment [12], 1.25 fold enrichment (6-mer frequency, TF over GST control). In addition, the binding signal in experiment [13] was 1.18 fold enrichment (6-mer frequency, TF over GST control); in experiment [14] it was 1.24 fold enrichment (6-mer frequency, TF over GST control); in experiment [15], 1.1 fold enrichment (6-mer frequency, TF over GST control); in experiment [16], 1.17 fold enrichment (6-mer frequency, TF over GST control); in experiment [17], 1.21 fold enrichment (6-mer frequency, TF over GST control).
